COUP-TFII inh: inhibitors of human COUP-TFII (NR2F2); 370,000 compounds, 0.7% hits; P24468; inhibition, % at 8.6 µM; HEK293T NGFI-A luciferase reporter, luminescence;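 active means inhibition above a per-plate cutoff, mean inhibition of test wells between control levels plus 3 SD, cut at about 38% in these data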;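 further: cells cotransfected with COUP-TFII expression vector driving the NGFI-A reporter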
Env fusion inh: inhibitors of HIV Env-mediated cell fusion. HeLa-JRFL Env/CEM21 cell fusion, luciferase. inhibition, % at 12.3 µM. 360,000 compounds, 1.1% hits. AID 651610;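 active means mean replicate inhibition score of at least 50 and every replicate individually at or above 50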
aDG glyco act: increases alpha dystroglycan glycosylation; AID 624168; 360,000 compounds, 0.22% hits; activation, % at 10 µM; Pro5-aDG cells, alpha-DG glycosylation AlphaScreen (IIH6); 0% Pro5, 100% B10-LARGE cell signal;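 active means activation of at least 8% versus controls, or a plate z-score of at least 8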;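 further: Pro5 are CHO cells carrying HIG-tagged alpha-DG that lacks glycosylation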
GalR3 antagonist: antagonists of human GalR3 | O60755 | 360,000 compounds, 0.44% hits | inhibition, % at 3 µM | HEK293 GalR3-CNG cAMP membrane potential fluorescence; galR3 body fused to GalR1 C-terminus;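 active means inhibition above the screen-wide average plus 3 SD, cut at about 13% in these data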;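 further: forskolin and galanin both at EC90 stimulate the cells; cAMP rise reported by CNG channel membrane potential dye signal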
Target sequence (O60755 1-299 limits assumed): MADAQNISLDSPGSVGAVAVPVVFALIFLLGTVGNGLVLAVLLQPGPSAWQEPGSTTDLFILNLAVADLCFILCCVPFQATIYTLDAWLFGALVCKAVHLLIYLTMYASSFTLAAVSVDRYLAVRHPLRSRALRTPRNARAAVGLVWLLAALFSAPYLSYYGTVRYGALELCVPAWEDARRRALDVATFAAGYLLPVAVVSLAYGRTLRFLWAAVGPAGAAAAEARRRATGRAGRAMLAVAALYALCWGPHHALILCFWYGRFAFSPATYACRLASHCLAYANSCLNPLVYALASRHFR
Gli-Sufu antag: antagonists of Gli-Sufu signaling; inhibition, % at 5 µM; Sufu-KO-LIGHT fibroblasts, Gli luciferase reporter luminescence; AID 588413; 340,000 compounds, 0.74% hits;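 active means inhibition above about 55%, limit read from the data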
Hits are given with their value; [ ] = remark or other dose. Rows were chosen to be rich in hits. Some 2.1% of all compounds tested hit in one or more screens of this group.

Screening Oc1c(C(c2ccccc2)N2CCOCC2)ccc2ccccc12 (stereo not given) returned COUP-TFII inh inactive, Env fusion inh 72, aDG glyco act inactive, GalR3 antagonist inactive and Gli-Sufu antag inactive.
For CC(=O)Nc1cc(-c2cccc(NS(C)(=O)=O)c2)cn2c(-c3cccc(C(C)=O)c3)cnc12 the results were COUP-TFII inh inactive, Env fusion inh inactive, aDG glyco act inactive and GalR3 antagonist inactive.
`COc1ccc(/C=C/c2c(-c3ccc(OC)cc3)oc3ccc(-c4ccc(OC)cc4)cc23)cc1` gave COUP-TFII inh inactive, Env fusion inh inactive, aDG glyco act inactive, GalR3 antagonist inactive and Gli-Sufu antag inactive.
COc1ccc(CC2(CO)CCN(Cc3cnn(-c4ccccc4)c3)CC2)cc1 was read as COUP-TFII inh inactive, Env fusion inh inactive, aDG glyco act inactive, GalR3 antagonist inactive and Gli-Sufu antag inactive.
`C[C@H](CO)N1C[C@H](C)[C@H](CN(C)Cc2ccc(Cl)c(Cl)c2)OCCCC[C@H](C)Oc2ccc(NS(=O)(=O)c3ccc(F)cc3)cc2C1=O` gave Env fusion inh 88[16.7 µM].
COc1ccccc1CC(=O)Nc1nc(-c2ccc(F)c(F)c2)cs1 was read as COUP-TFII inh inactive, Env fusion inh inactive, aDG glyco act inactive, GalR3 antagonist inactive and Gli-Sufu antag inactive.
COc1ccc(Oc2nc3c(c(=O)n(C)c(=O)n3C)n2C)cc1 was read as COUP-TFII inh inactive, Env fusion inh inconclusive, aDG glyco act inactive, GalR3 antagonist inactive and Gli-Sufu antag inactive.
Screening CC(C)(C)c1ccc(OCC(=O)NCC(c2cccs2)N2CCOCC2)cc1 (stereo not given) returned COUP-TFII inh inactive, Env fusion inh 62.3, aDG glyco act inactive, GalR3 antagonist inactive and Gli-Sufu antag inactive.
Cc1ccc(S(=O)(=O)N(C)C)cc1NC(=O)COc1ccccc1C(=O)Nc1ccccc1 was read as COUP-TFII inh inactive, Env fusion inh 74.0, aDG glyco act inactive, GalR3 antagonist inactive and Gli-Sufu antag inactive.
For C[C@@H]1CN([C@H](C)CO)C(=O)c2cc(NC(=O)Cc3ccccc3)ccc2O[C@@H](C)CCCCO[C@H]1CN(C)S(=O)(=O)c1cccs1 the results were Env fusion inh inactive.
Screening Cc1ccc(Cc2c(-c3ccco3)nc3c(C)cc(Br)cn23)cc1 returned COUP-TFII inh inactive, Env fusion inh inactive, aDG glyco act inactive and GalR3 antagonist 34.5.
O=c1[nH][nH]cc1C=Nc1ccccc1Cl was read as COUP-TFII inh inactive, Env fusion inh inactive, aDG glyco act inactive, GalR3 antagonist inactive and Gli-Sufu antag inactive.
CC1CCc2nc(NC(=O)c3ccc(S(=O)(=O)N4CCCc5ccccc54)cc3)sc2C1 (stereo not given) was read as COUP-TFII inh inactive, aDG glyco act inactive, GalR3 antagonist inactive and Gli-Sufu antag inactive.
Screening COc1cccc(CNC(=O)C[C@H]2C=C[C@H](NC(=O)C3CCOCC3)[C@H](CO)O2)c1 returned Env fusion inh inactive.
For Cc1ccc(NC(=O)Nc2nnc(-c3ccncc3)s2)cc1C the results were COUP-TFII inh inactive, Env fusion inh inactive, aDG glyco act inactive, GalR3 antagonist inactive and Gli-Sufu antag inactive.
Screening C/C(=N\Nc1ccc2nncn2n1)c1ccccn1 returned COUP-TFII inh inactive, Env fusion inh inactive, aDG glyco act inactive, GalR3 antagonist inactive and Gli-Sufu antag 74.
O=C(CSc1nnc(Cc2ccccc2)n1Cc1ccco1)NC12CC3CC(CC(C3)C1)C2 was read as COUP-TFII inh inactive, Env fusion inh 57.6, aDG glyco act inactive, GalR3 antagonist inactive and Gli-Sufu antag inactive.
C[C@H]1CN([C@@H](C)CO)S(=O)(=O)c2ccc(Br)cc2O[C@H]1CN(C)Cc1ccc(F)cc1 was read as COUP-TFII inh inactive, Env fusion inh 70.9[16.7 µM], aDG glyco act inactive and GalR3 antagonist inactive.
For CC[C@@]1(C(=O)OC)N[C@H](CN(C)C(=O)c2ccc(C(C)(C)C)cc2)[C@@H]2C(=O)N(Cc3ccccc3)C(=O)[C@@H]21 the results were COUP-TFII inh inactive, Env fusion inh 79, aDG glyco act inactive, GalR3 antagonist inactive and Gli-Sufu antag inactive.
`O=C(N/N=C/c1ccc([N+](=O)[O-])s1)c1cccc(Br)c1` gave COUP-TFII inh inactive, Env fusion inh 66.1, aDG glyco act 8.9, GalR3 antagonist inactive and Gli-Sufu antag inactive.
For CC(C)COP(=O)(c1ccc(N(C)C)cc1)C(O)c1ccc(Br)cc1 (stereo not given) the results were COUP-TFII inh inactive, Env fusion inh 56.3, aDG glyco act inactive, GalR3 antagonist inactive and Gli-Sufu antag inactive.
Cn1c(=O)c2c(nc(Br)n2Cc2ccc3ccccc3c2)n(C)c1=O was read as COUP-TFII inh inactive, Env fusion inh 58.5, aDG glyco act inactive, GalR3 antagonist inactive and Gli-Sufu antag inactive.
For C[C@H](CO)N1C[C@H](C)[C@H](CN(C)Cc2ccc(Cl)c(Cl)c2)Oc2ccc(NS(=O)(=O)c3cccs3)cc2C1=O the results were Env fusion inh inactive.
For Cc1noc(C)c1S(=O)(=O)Nc1ccc2c(c1)C(=O)N([C@H](C)CO)C[C@@H](C)[C@@H](CN(C)S(=O)(=O)c1cccs1)O2 the results were Env fusion inh inactive.
CCCOC(=O)C1C2C=CC(C3CC23)C1C(=O)OCC(=O)c1ccccc1 (stereo not given) was read as COUP-TFII inh inactive, Env fusion inh 61.9, aDG glyco act inactive, GalR3 antagonist inactive and Gli-Sufu antag inactive.
For COc1ccc2nc(NN=C(C)c3ccccn3)cc(C)c2c1 the results were COUP-TFII inh inactive, Env fusion inh inactive, aDG glyco act inactive, GalR3 antagonist inactive and Gli-Sufu antag 78.6.
`CN1CCN(C(=O)C[C@H]2CC[C@@H](NC(=O)Cc3ccccn3)[C@H](CO)O2)CC1` gave Env fusion inh inactive.
For CC(C)(C)[C@@H]1C=C(C(=O)Nc2ccccc2)O[C@H](OCc2ccc(CO)cc2)C1 the results were COUP-TFII inh inactive, Env fusion inh 96.6, aDG glyco act inactive, GalR3 antagonist inactive and Gli-Sufu antag inactive.
O=C(Nc1ccc(Cl)c(Cl)c1)N[C@@H]1CC[C@H](CCn2cc(C3CC3)nn2)O[C@@H]1CO was read as Env fusion inh inactive.
For Cc1ccc(NC(=O)C(NC2CCCc3ccccc32)c2ccccc2)c([N+](=O)[O-])c1 (stereo not given) the results were COUP-TFII inh inactive, Env fusion inh 86.5, aDG glyco act inactive, GalR3 antagonist inactive and Gli-Sufu antag inactive.
`COc1ccccc1NC(=O)N[C@H]1CC[C@@H](CCNS(=O)(=O)c2ccc(Cl)cc2)O[C@@H]1CO` gave Env fusion inh inactive.
Cc1ccc(S(=O)(=O)Nc2ccc3c(c2)C(=O)N([C@H](C)CO)C[C@@H](C)[C@@H](CN(C)Cc2ccc(C(F)(F)F)cc2)OCCCC[C@@H](C)O3)cc1 was read as Env fusion inh 68.5[16.7 µM].
For C[C@@H]1CCCCO[C@H](CN(C)C(=O)C2CCCCC2)[C@@H](C)CN([C@@H](C)CO)C(=O)c2cc(NS(C)(=O)=O)ccc2O1 the results were Env fusion inh inactive.

Screening data deposited in PubChem BioAssay by several laboratories.
